Measurements as given in PubChem BioAssay (NCI).
About 83,000 compounds went through this panel and 20% of them were active in at least one assay; those are over-represented in the sample as a whole.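 Step 1: grow cells in 96-well plates. Step 2: add test compound at a single concentration. Step 3: incubate 48 h. Step 4: record percent growth.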 Unmarked numbers belong to inactive results. The source made the active and inactive calls. Rule for the calls: active = growth percent below 10; inactive = the rest.

Assays:
Test in all cases: NCI-60 one-dose screen, 48 h (100 = growth as untreated, 0 = no growth, -100 = all killed)
Conditions in all cases: 10 µM unless noted
SK-MEL-2 melanoma = test system: SK-MEL-2 melanoma
EKVX NSCLC = test system: EKVX NSCLC
SN12C renal = test system: SN12C renal
TK-10 renal = test system: TK-10 renal
ACHN renal = test system: ACHN renal
CAKI-1 renal = test system: CAKI-1 renal
A498 renal = test system: A498 renal
CCRF-CEM leukemia = test system: CCRF-CEM leukemia
MOLT-4 leukemia = test system: MOLT-4 leukemia
UO-31 renal = test system: UO-31 renal

SMILES	growth (SK-MEL-2 melanoma)	growth (EKVX NSCLC)	growth (SN12C renal)	growth (TK-10 renal)	growth (ACHN renal)	growth (CAKI-1 renal)	growth (A498 renal)	growth (CCRF-CEM leukemia)	growth (MOLT-4 leukemia)	growth (UO-31 renal)
CCCCCCCOc1ccc(S(=O)(=O)Nc2ccc(C)c(F)c2C(=O)O)cc1	102%	95.4%	94.9%	96.2%	101%	93%	102%	81.6%	98.3%	–
O=C1N/C(=N\c2nccs2)S/C1=C\c1ccc([N+](=O)[O-])cc1	16.8%	14.3%	–	–	11.3%	18.8%	33.8%	-0.568% (active)	11.9%	12.6%
N#Cc1c(-c2ccc(F)cc2)nc(SCc2ccc(F)cc2)nc1N1CCNCC1	-73% (active)	1.29% (active)	–	-25% (active)	-79% (active)	-80.1% (active)	96.5%	4.49% (active)	7.79% (active)	8.26% (active)
O=C1c2cccc3c(N4CCN(Cc5ccccc5)CC4)ccc(c23)C(=O)N1c1cccc(-c2nn(-c3ccccc3)cc2-c2nc3ccccc3s2)c1	111%	98.6%	–	120%	93.1%	86.1%	125%	105%	113%	68.8%
O=C(CSc1nc2sc3c(c2c(=O)n1-c1ccc(Cl)cc1)CCCC3)NNC(=O)c1ccc(F)cc1	104%	63.3%	–	163%	85.6%	73.1%	121%	73.6%	81.3%	56%
COc1ccc(-c2cc(C(=O)N=Nc3c(O)[nH]c4ccc(Cl)cc34)c3ccccc3n2)cc1	63.4%	21.3%	–	116%	-6.95% (active)	44.6%	148%	85.7%	68.8%	80.6%
Cc1cccc(C)c1Nc1nnc(-c2c[nH]c3ccccc23)o1	99.5%	74.6%	–	148%	93.9%	82.7%	134%	106%	91.1%	65.3%
O=C1c2cccc3c(N4CCN(c5ccccc5)CC4)ccc(c23)C(=O)N1c1cccc(-c2nn(-c3ccccc3)cc2-c2nc3ccccc3s2)c1	106%	86.6%	103%	–	94.9%	83.3%	126%	98.8%	99.4%	–
COc1ccc(S(=O)(=O)Nc2ccc(-c3ccc4c(c3)NC(=O)/C4=C\c3ccc[nH]3)cc2)cc1OC	46.6%	-27.8% (active)	–	11.7%	-31.4% (active)	-11% (active)	121%	58.6%	49%	54.7%
O=C(N/N=C/c1c[nH]c2ccccc12)Nc1ccc(F)c(Cl)c1	-9.22% (active)	40.9%	–	80.6%	41.7%	32.1%	66.6%	12.9%	10.4%	37.1%
COC(=O)c1c(C(=O)OC)c2c3ccccc3c3ccccc3n2c1C(=O)C(C)(C)C	83.4%	96.2%	–	105%	82%	60.7%	–	65.6%	45.7%	75.4%
Nc1cc(-c2c[nH]c3ccc(F)cc23)nc2cc(-c3c[nH]c4ccccc34)nn12	-16.8% (active)	7.95% (active)	–	17.3%	6.95% (active)	1.64% (active)	21.8%	-11.6% (active)	-9.73% (active)	21.7%
COc1ccc2[nH]c(=O)c(CSc3ccccc3Nc3nccc(-c4ccc(C(F)(F)F)cc4)n3)cc2c1	41.9%	54.3%	-30.8% (active)	–	-29.4% (active)	-6.85% (active)	39.9%	7.12% (active)	-8.19% (active)	–
